Cruzain inh Det = cruzain (T. cruzi) inhibition with detergent | P25779 | purified cruzain, Z-FR-AMC fluorescence, 0.01% Triton | Potency, µM, for the others: max response, negative = inhibition, usual class: inhibitors | 200,000 tested, 0.43% active | AID 1478;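 also: plate controls were neutral wells for no effect and buffer without enzyme for full effect; nearly all actives have a fitted effect of over 40% in size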
Target sequence (P25779 123-467 limits assumed): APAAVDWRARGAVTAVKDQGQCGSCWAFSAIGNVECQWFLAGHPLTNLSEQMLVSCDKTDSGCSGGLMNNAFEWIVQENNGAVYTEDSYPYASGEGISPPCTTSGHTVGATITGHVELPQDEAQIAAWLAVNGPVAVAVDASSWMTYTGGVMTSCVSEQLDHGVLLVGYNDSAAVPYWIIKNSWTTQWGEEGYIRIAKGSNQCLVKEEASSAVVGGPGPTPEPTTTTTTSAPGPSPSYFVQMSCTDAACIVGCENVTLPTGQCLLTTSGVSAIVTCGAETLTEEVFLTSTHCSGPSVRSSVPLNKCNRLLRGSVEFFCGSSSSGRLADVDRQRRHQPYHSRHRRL
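Cruzain (1.5 nM) preincubated 15 min at RT with compound in 100 mM sodium acetate pH 5.5, 5 mM DTT, 0.01% Triton X-100. Reaction started with 2 uM Z-FR-AMC; AMC fluorescence (ex 360/em 450 nm) change over 60 s gave rate.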
Cruzain inh noDet = blocks cruzain activity in detergent-free assay; P25779; 200,000 tested, 2.3% active; Potency, µM, for inactives: max response, negative = inhibition, actives largely listed as inhibitors; purified cruzain, Z-FR-AMC fluorescence, no detergent;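 also: plate controls were enzyme without inhibitor for no effect and buffer without enzyme for full effect; nearly all actives have a fitted effect of over 40% in size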
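Purified cruzain at 1.5 nM, pre-incubated 15 min with compound at room temperature in 100 mM sodium acetate pH 5.5, 5 mM DTT, 0.00005% Triton X-100. Reaction started with 2 uM Z-FR-AMC; AMC fluorescence increase over 60 s gives rate.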
Starred values were filed as active, the others as inactive; ? = inconclusive. Rows were chosen to be rich in hits. Some 2.4% of all compounds tested hit in one or more screens of this group. Calls follow the shape of the dose curve; as a rule, active = well fitted curve in the direction sought with a large enough effect; inconclusive = small, poorly fitted or top-dose-only effect, or another doubt; inactive = no such curve, though single readings can be large; an effect the other way counts as inactive or inconclusive. Potency is read from the fitted curve at half-maximal effect.

SMILES	Cruzain inh Det	Cruzain inh noDet
CCOC(=O)c1c(-c2ccccc2)csc1NC(=S)NC	-14%	-3%
COc1ccccc1N(CC(=O)Nc1ccccc1C(F)(F)F)S(=O)(=O)c1ccc(C)cc1	-6%	3%
O=C(/C=C\c1ccc2c(c1)OCO2)NC1CC(=O)N(c2ccc(Cl)cc2)C1 (stereo not given)	-1%	-9%
C/C(=N\NC(=O)CNC(=O)C(c1ccccc1)c1ccccc1)c1ccc(C(C)(C)C)cc1	1%	?
Cc1ccc(NC(=O)c2ccc(CNS(=O)(=O)c3cccc(C(F)(F)F)c3)cc2)cc1	-13%	25µM*
COC(=O)c1ccccc1NC(=O)c1ccc(-c2ccc(Br)cc2)o1	-13%	7.9µM*
CC(=O)c1cccc(NC(=O)Cn2c(=O)oc3cc(S(=O)(=O)NC4CCCC4)ccc32)c1	-1%	-10%
O=C(CCN1Cc2ccccc2C1)c1ccc2c(c1)OCCO2	-25%	?
O=C(N/N=C/C=C/c1ccccc1)c1ccccc1Br	-3%	0%
CCOc1ccccc1Nc1nc(-c2sc(NC(=O)c3ccccc3)nc2C)cs1	-4%	13µM*
Cc1sc2ncnc(Sc3ccccc3C(=O)Nc3ccc(Br)cc3)c2c1C	-4%	13µM*
N#Cc1c(NC(=O)CSc2ncn(-c3ccccc3)n2)sc2c1CCCC2	2%	?
CC(NC(=O)C1CCN(S(=O)(=O)c2cc([N+](=O)[O-])ccc2Cl)CC1)c1ccccc1 (stereo not given)	-4%	-8%
NC(=O)NCCS[C@H]1CCCC[C@@H]1O	3%	-1%
COc1ccccc1-n1c(SCc2cc(=O)oc3cc(O)ccc23)nc2ccccc2c1=O	-12%	25µM*
CC(C)OC(=O)c1ccc(NC(=O)CSc2nc(-c3cccs3)cc(C(F)(F)F)n2)cc1	-6%	2%
Cc1cc(C)nc(N/N=C/c2ccccc2)n1	-6%	-3%
COc1cccc(NC(=O)C2CCN(S(=O)(=O)c3ccc4[nH]c5c(c4c3)CCCCC5)CC2)c1	-2%	20µM*
CCOC(=O)c1cccc(NC(=O)c2oc3c(c2C)-c2nn(CC)cc2CC3)c1	-6%	12%
COc1ccc(-c2csc(N(CCc3ccccc3)C(=O)COc3ccccc3)n2)cc1	3%	13µM*
Cc1ccc(NC(=O)CN2C(=O)/C(=C\c3cccs3)SC2=S)cc1	-4%	5µM*
Nc1nonc1-c1nc2ccccc2n1CC(=O)N/N=C\c1ccc(-c2ccc(Cl)cc2)o1	-4%	4µM*
Cc1ccc(OCCSc2nc3ccccc3n2CC(=O)N2CCCCC2)cc1C	-3%	?
O=C(Nc1ccccc1C(F)(F)F)C1CCN(S(=O)(=O)c2ccccc2)CC1	-3%	-1%
Cc1ccc(C)c(N2CCN(C(=O)c3cc4ccc5cccnc5c4[nH]3)CC2)c1	-7%	-26%
SMILES	Cruzain inh Det	Cruzain inh noDet
CS(=O)(=O)N1CCC[C@@]2(CCN(C(=O)Nc3cccc(F)c3)C2)C1	-3%	0%
Cc1cc(N2CCC(C(=O)Nc3ccccc3Cl)CC2)n2nc(C)c(-c3ccc(Cl)cc3)c2n1	2%	-4%
CCCC[C@H]1C[C@@H]1[C@@H]1N(C(C)=O)[C@H](c2cccc(OC)c2)CC12CC2	-6%	?
c1cncc(CNCc2cccnc2)c1	9%	8%
CC1CCCCN1C(=O)Cn1ncc2c3ccccc3n(Cc3ccccc3F)c2c1=O (stereo not given)	-10%	-1%
O=[N+]([O-])c1ccccc1N/N=C\c1ccccc1Cl	-3%	20µM*
Cc1ccc(-c2csc(NC(=O)CCCc3cccs3)n2)cc1	0%	7.9µM*
CSc1nc(NCCOCCO)c2sc3nc(-c4ccco4)c4c(c3c2n1)CCC4	7.9µM*	25%
Cc1cccc(C)c1OCCn1c(C2CC(=O)N(Cc3ccc(F)cc3)C2)nc2ccccc21 (stereo not given)	-7%	21%
O=C(NCCc1ccccc1)C(=O)NCC(c1cccnc1)N1CCN(c2ccccc2)CC1 (stereo not given)	-1%	4%
Cc1cccc(-n2nc(C(=O)Nc3ccccc3)n3c(=O)cc(-c4ccccc4)nc23)c1	-1%	7.9µM*
CCOC(=O)Nc1ccc(C)cc1C	4%	1%
O=C(Cc1cccc([N+](=O)[O-])c1)NCc1nc2cccnc2n1Cc1ccc(F)cc1	-2%	12%
COCCNC(=O)CN1C(=O)COc2ccc(S(=O)(=O)N3CCCCCC3)cc21	1%	-6%
COc1ccc(/C=C/c2nc(C#N)c(N3CCCCCC3)o2)cc1OC	-4%	?
COc1ccc(C2=CSC(/N=C/c3ccc(F)cc3)=NN2)cc1	-4%	13µM*
COc1cccc(NC(=O)C2CCN(c3nnc(-n4c(C)ccc4C)s3)CC2)c1	-3%	2%
CCc1ccc(S(=O)(=O)c2cnc(SCC(=O)Nc3ccc(OC)cc3OC)[nH]c2=O)cc1	-22%	16%
COc1ccccc1CNC(=O)c1ccc(N2Cc3cccc(OC)c3Oc3ncccc32)s1	0%	-11%
COc1ccc2[nH]cc(CCNc3ncncc3-c3c(C)noc3C)c2c1	2%	1%
N#CC1=C(N)Oc2c(ccc3ccccc23)C1c1cccs1 (stereo not given)	-10%	?
Cc1ccc(NC(=O)c2ccc3c(c2)NC(=O)c2ccccc2S3)cc1	0%	6%
Nc1nc(Nc2ccccc2)nc2ccccc12	?	25µM*
C=CCn1c(SCC(=O)Nc2sc3c(c2C#N)CCC3)nnc1C1COc2ccccc2O1 (stereo not given)	-2%	32µM*
CCc1ccc(-n2nc3cc(C)c(NC(=O)c4ccccc4C)cc3n2)cc1	1%	-5%
SMILES	Cruzain inh Det	Cruzain inh noDet
COC(=O)c1c(SC)nc2ccccc2c1OCc1ccc(C)cc1C	0%	-30%
COC(=O)c1cccc(C23CC4(C2)[C@H](CN(Cc2ccc(C(F)(F)F)cc2)[C@@H]4c2ccccc2)C3c2ccccc2)c1 (stereo not given in full)	0%	-29%
CC1CC2C(C(O)C[C@]3(C)C2CC[C@]3(O)C(=O)CO)[C@]2(C)C=CC(=O)C=C12 (stereo not given in full)	2%	4%
COc1ccc(NC(=O)[C@@H]2[C@@H]3C(=O)N(C4CCCCC4)C(=O)[C@@H]3C3c4ccccc4C=CN32)cc1 (stereo not given in full)	-2%	16µM*
CCOCC(=O)Nc1nc2ccc(C)cc2s1	-4%	4%
CCOC(=O)c1sc2ccccc2c1S(=O)(=O)N1CCN(c2cccc(OC)c2)CC1	-3%	-11%
O=C(Nc1nc(-c2ccccc2)cs1)c1cccc([N+](=O)[O-])c1	-3%	?
